OPRM1-OPRD1 inv = mu-delta opioid heterodimer inverse agonism; cell-based MOR-DOR heterodimer luminescence; 340,000 compounds, 0.21% hits; P35372+P41143; inhibition, % at 9.3 µM; in the data active means inhibition above about 22%, passing the limit was not always enough
HTR5A inv ctr = HTR5A inverse agonism, opioid heterodimer counter-screen | P47898 | HTR5A cell line, luminescence | inhibition, % at 9.3 µM | 340,000 compounds, 0.083% hits | AID 504634; in the data active means inhibition mostly above about 23%, no sharp cut-off; inactive means mostly below about 18%
Target sequence (P47898 whole entry, looked up): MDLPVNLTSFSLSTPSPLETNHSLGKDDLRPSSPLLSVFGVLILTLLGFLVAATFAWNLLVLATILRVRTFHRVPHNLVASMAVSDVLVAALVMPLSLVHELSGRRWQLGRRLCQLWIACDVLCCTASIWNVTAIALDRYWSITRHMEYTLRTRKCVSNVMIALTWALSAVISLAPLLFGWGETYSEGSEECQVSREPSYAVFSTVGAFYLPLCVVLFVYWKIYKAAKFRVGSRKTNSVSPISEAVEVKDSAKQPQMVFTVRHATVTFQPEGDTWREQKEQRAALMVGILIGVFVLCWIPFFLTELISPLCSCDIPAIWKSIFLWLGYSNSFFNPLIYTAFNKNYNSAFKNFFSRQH
MOR-DOR ag = agonists of human mu-delta opioid receptor heterodimerization. P35372+P41143. cells, OPRM1-OPRD1 heterodimerization, luminescence. activation, % at 9.3 µM. 340,000 compounds, 0.3% hits. AID 504326; in the data active means activation above about 18%
HTR5A ag = activates human HTR5A in OPRM1-OPRD1 agonist counter-screen | 340,000 compounds, 0.61% hits | HTR5A agonist assay, luminescence, cell-based | activation, % at 9.3 µM | P47898 | AID 504692; in the data active means activation mostly above about 9.5%, no sharp cut-off; inactive means mostly below about 7.6%
CR mimetic SO = lowers age-related superoxide in aged yeast cells | superoxide response (% of plate mean), % at 10 µM | 330,000 compounds, 0.18% hits | AID 2690 | S. cerevisiae aged cells, superoxide DHE fluorescence; active compounds read low;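 active means superoxide response under a set limit, about three screen SD below normal, cut at about 65% in these data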;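 further: yeast aged for seven days with compound at 30 °C before DHE staining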
PvdQ acylase = P. aeruginosa PvdQ acylase inhibition. purified PvdQ acylase, fluorescence plate reader. inhibition, % at 10 µM. 340,000 compounds, 0.063% hits. AID 488965; in the data active means inhibition above about 30%, passing the limit was not always enough
A number is an active result; n = inactive; x = no result shown; + = active, no number. A selection: hits, their analogues and other compounds. The true share with any hit is near 1.3%.

SMILES	OPRM1-OPRD1 inv	HTR5A inv ctr	MOR-DOR ag	HTR5A ag	CR mimetic SO	PvdQ acylase
CN(Cc1ccccc1)C(=O)CCCn1c(=O)[nH]c2cc(Cl)ccc2c1=O	n	n	n	13	n	n
CC1=Nc2cc(C(=O)NCCCN3CCOCC3)ccc2Sc2c(C)ccc(C)c21	n	n	n	10.0	n	n
Clc1ccc2scc(CN3CCCCC3)c2c1	n	n	n	n	n	33
Cc1cc(C)c(S(=O)(=O)N2CCCOC2CNC(=O)C(=O)NCCc2c[nH]c3ccccc23)c(C)c1 (stereo unspecified)	n	n	n	12	n	n
CC(=O)c1ccc(OCC(=O)N2CCN(S(=O)(=O)c3ccc(C)cc3C)CC2)cc1	n	n	n	n	n	n
CN(C)c1c(F)cc(C(=O)NCc2ccccc2)cc1F	n	n	n	n	n	n
CCC(CC)=N/N=C/c1c(O)n(CC)c2cc(C3=NNC(=O)CC3)ccc12	n	n	n	n	n	n
C=CCNc1nc(N(c2ccccc2)c2ccccc2)nc(-n2ccnc2)n1	n	n	n	12	n	n
N#Cc1ccccc1OCC(=O)NCc1ccccc1CN1CCCC1	n	n	n	n	n	n
CCS(=O)(=O)N1Cc2ccccc2CC1C(=O)N(C)CC(=O)Nc1cccc(F)c1 (stereo unspecified)	n	n	n	9.9	n	n
Cc1ccc(NC(=O)Cn2c(O)c(N=NS(=O)(=O)c3ccc(C)cc3)c3ccccc32)cc1	52.9	n	n	n	n	n
Cn1c(N)c(C(=O)COC(=O)c2ccc(OC(F)F)cc2)c(=O)n(C)c1=O	n	n	n	n	n	n
CCOc1ccc(N(CC(=O)NC2CCCCC2)C(=O)CCC(=O)Nc2nc(C)cs2)cc1	n	n	n	n	n	n
CN=C1S/C(=C\c2ccc(SC)cc2)C(=O)N1C	n	n	n	n	n	48.2
CC1OC(CC(=O)O)CC2=C1C(=O)c1c(O)cccc1C2=O (stereo unspecified)	n	n	29.8	n	x	n
Cc1ccccc1OCC(=O)OCC(=O)NCc1ccccc1Cl	n	n	n	n	n	n
O=C(CSCc1ccco1)N1CCc2ccccc21	n	n	n	n	n	86.3
O=C(Cc1cccc(NC(=O)C2CCN(S(=O)(=O)c3cccc([N+](=O)[O-])c3)CC2)c1)Nc1cccc(C(=O)N2CCOCC2)c1	n	n	n	n	x	n
Cc1ccc(-c2nnn(CC(=O)N(CC3CCCO3)C(C(=O)NC3CCCC3)c3ccc(O)cc3)n2)o1 (stereo unspecified)	n	n	n	9.4	n	n
COc1ccc(S(=O)(=O)N2CCN(C(c3ccccc3)c3ccccc3)CC2)cc1NC(C)=O	n	n	n	n	n	n
Cc1cc(C)cc(NC(=O)C(=O)NCCc2c[nH]c3ccccc23)c1	n	n	n	14	n	n
Cc1c(C(=O)Nc2nc3ccccc3[nH]2)oc2ccccc12	n	n	n	11	n	n
O=C(NCc1cc2ccccc2[nH]1)c1ccccc1F	n	n	n	n	n	n
O=C1Nc2ccccc2C1(c1ccccc1)c1ccccc1	n	n	29.3	39.1	n	n
COCCN1CCN(C(=O)C2CCC(=O)N(CCc3ccccc3)C2)CC1 (stereo unspecified)	n	n	n	n	n	n
SMILES	OPRM1-OPRD1 inv	HTR5A inv ctr	MOR-DOR ag	HTR5A ag	CR mimetic SO	PvdQ acylase
CCCC(=O)Nc1ccc2c(c1)nc(CN1CCN(C(=O)OCC)CC1)n2C	n	n	n	n	n	n
O=C1C=C(c2ccccc2)OC(c2ccccc2)O1 (stereo unspecified)	n	n	n	n	n	47
CCOC(=O)Cn1c(C)[n+](CC(=O)c2ccccc2)c2ccccc21	n	n	n	n	65	n
Cc1cc(C(=O)COC(=O)C2=COCCO2)c(C)n1-c1ccc2c(c1)OCO2	n	n	n	n	n	n
O=C(Cn1c(=O)n(-c2ccc(F)cc2)c(=O)c2sccc21)NC1CCCCC1	n	n	n	12.2	n	n
NNc1nc(-c2ccccc2)cc(-c2ccccc2)n1	52	43	n	n	n	n
COC(=O)c1cccc(C23CC4(C2)[C@H](CN(Cc2ccc(-c5ccccc5)cc2)[C@@H]4c2ccccc2)C3c2ccc(Cl)nc2)c1 (stereo partly specified)	n	n	n	n	n	n
CCOC(=O)C(C)Oc1cccc2c(=O)n(CC(=O)NCc3ccc4c(c3)OCO4)ccc12 (stereo unspecified)	n	n	n	12.0	n	n
On1ccccc1=S	+	n	n	n	n	n
CCOC(=O)c1ccc(NC(=O)c2ccccc2[N+](=O)[O-])cc1	n	n	n	n	n	n
O=C(NC1CCCC1)c1cc(Cl)ccc1[N+](=O)[O-]	n	n	n	n	n	94.1
CC1CN(S(=O)(=O)c2ccc(F)cc2)C(C)N1C(=O)N1CCOCC1 (stereo unspecified)	n	n	n	n	n	n
COc1ccc(C(=O)CC(=O)c2ccc(C(C)(C)C)cc2)cc1	n	n	n	n	x	n
Cc1ccc(S(=O)(=O)Nc2nc(C)c(C(=O)N/N=C/c3ccccc3)s2)cc1	n	n	n	13.1	n	n
O=C(OCC(=O)N1CCc2ccccc21)c1n[nH]c(=O)c2ccccc12	n	n	n	13	n	n
Cc1cccc(C)c1NC(=O)CNC(=O)C(Cc1ccccc1)NC(=O)c1ccccc1 (stereo unspecified)	n	n	n	12.6	n	n
Cc1cc(NC(=O)C(C)SCC(=O)Nc2cc(C(F)(F)F)ccc2N2CCOCC2)no1 (stereo unspecified)	n	n	n	n	n	n
CC(C)(C)c1ccc(Oc2ccc(NC(=O)c3cccs3)cn2)cc1	n	n	n	13.1	n	n
COc1cc2c(cc1NC(=O)C(C)OC(=O)c1ccc(S(=O)(=O)Nc3ccccc3Cl)cc1)oc1ccccc12 (stereo unspecified)	n	n	n	12.6	n	n
O=C1C(=O)N(Cc2cccnc2)C(c2cccc(Br)c2)/C1=C(/O)c1ccc2c(c1)OCO2 (stereo unspecified)	n	n	n	n	n	n
Nc1c(C(=O)Nc2ccccc2Cl)nnn1-c1ccc2c(c1)OCCO2	n	n	n	n	n	n
CCCc1ccc2oc(C(=O)N3CCN(c4cnccn4)CC3)c(C)c2c1	n	n	n	12.7	n	n
O=C(CSc1nnc(C2CC2)n1C1CC1)c1cccs1	n	n	n	n	n	n
O=C(Cn1ccccc1=S)c1ccc(Cl)c(Cl)c1	x	x	x	x	n	x
COc1ccc(N=CC2=C(O)CC(c3ccccc3)CC2=O)c(OC)c1 (stereo unspecified)	n	n	n	n	n	n
Cc1ccc(S(=O)(=O)N2CCCCC2c2cccnc2)c(C)c1C (stereo unspecified)	n	n	n	13	n	n
CCCC(=O)NC(=S)Nc1cccc(C(C)=O)c1	n	n	n	n	n	n
Cc1cccc(CC2S/C(=N/N=C/c3ccco3)N(c3ccccc3)C2=O)c1 (stereo unspecified)	n	n	n	13.8	n	n
